From ChEMBL document CHEMBL1961873, “Compounds: GSK PKIS; Assays: Nanosyn kinase panel” (2012) come the findings set out here.

Molecules are shown by their SMILES.

Test [1] has as its target Tyrosine-protein kinase Fyn (Homo sapiens) (UniProt P06241). The conditions noted are these: at 1 µM.
For test [2], the target named is Tyrosine-protein kinase HCK (Homo sapiens) (UniProt P08631). Particulars: at 0.1 µM.
The target is the same in test [3]. The conditions noted are these: at 1 µM.
The target of test [4] is Insulin-like growth factor 1 receptor (Homo sapiens) (UniProt P08069). The conditions noted are these: at 0.1 µM.
Test [5] has the same target. Particulars: at 1 µM.
Test [6] concerns the target Insulin receptor (Homo sapiens) (UniProt P06213). Particulars: at 0.1 µM.
Test [7] has the same target. Particulars: at 1 µM.
For test [8], the target named is Insulin receptor-related protein (Homo sapiens) (UniProt P14616). The conditions noted are these: at 0.1 µM.
The target is the same in test [9]. The conditions noted are these: at 1 µM.
Test [10] has as its target T1, Tyrosine-protein kinase ITK/TSK (Homo sapiens) (UniProt Q08881).
T1 sequence (whole entry): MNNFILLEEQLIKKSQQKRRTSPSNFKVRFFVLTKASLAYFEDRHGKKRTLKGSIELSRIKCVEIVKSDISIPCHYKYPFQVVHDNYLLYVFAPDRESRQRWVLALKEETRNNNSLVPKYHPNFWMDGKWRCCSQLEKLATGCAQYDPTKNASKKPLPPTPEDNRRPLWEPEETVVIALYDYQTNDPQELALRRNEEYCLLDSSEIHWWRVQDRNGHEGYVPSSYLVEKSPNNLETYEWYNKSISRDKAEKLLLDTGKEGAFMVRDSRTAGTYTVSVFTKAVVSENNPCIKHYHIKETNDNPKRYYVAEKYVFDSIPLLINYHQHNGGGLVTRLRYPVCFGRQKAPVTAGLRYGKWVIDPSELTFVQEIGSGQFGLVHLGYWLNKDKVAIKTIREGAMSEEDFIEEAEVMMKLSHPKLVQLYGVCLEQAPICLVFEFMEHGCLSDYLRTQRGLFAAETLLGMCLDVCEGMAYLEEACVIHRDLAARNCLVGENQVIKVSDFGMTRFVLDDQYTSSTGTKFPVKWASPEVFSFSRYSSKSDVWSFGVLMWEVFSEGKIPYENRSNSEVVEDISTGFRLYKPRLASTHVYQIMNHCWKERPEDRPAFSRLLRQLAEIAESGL
The conditions noted are these: at 0.1 µM.

For test [11], the target named is T1, Tyrosine-protein kinase ITK/TSK (Homo sapiens). The conditions noted are these: at 1 µM.
For test [12], the target named is Tyrosine-protein kinase JAK1 (Homo sapiens) (UniProt P23458). Particulars: at 0.1 µM.
Test [13] has the same target. Particulars: at 1 µM.
Test [14] has as its target Tyrosine-protein kinase JAK2 (Homo sapiens) (UniProt O60674). The conditions noted are these: at 0.1 µM.
For test [15] the target is unchanged. The conditions noted are these: at 1 µM.
Test [16] deals with T2, Tyrosine-protein kinase JAK3 (Homo sapiens) (UniProt P52333).
T2 sequence (whole entry): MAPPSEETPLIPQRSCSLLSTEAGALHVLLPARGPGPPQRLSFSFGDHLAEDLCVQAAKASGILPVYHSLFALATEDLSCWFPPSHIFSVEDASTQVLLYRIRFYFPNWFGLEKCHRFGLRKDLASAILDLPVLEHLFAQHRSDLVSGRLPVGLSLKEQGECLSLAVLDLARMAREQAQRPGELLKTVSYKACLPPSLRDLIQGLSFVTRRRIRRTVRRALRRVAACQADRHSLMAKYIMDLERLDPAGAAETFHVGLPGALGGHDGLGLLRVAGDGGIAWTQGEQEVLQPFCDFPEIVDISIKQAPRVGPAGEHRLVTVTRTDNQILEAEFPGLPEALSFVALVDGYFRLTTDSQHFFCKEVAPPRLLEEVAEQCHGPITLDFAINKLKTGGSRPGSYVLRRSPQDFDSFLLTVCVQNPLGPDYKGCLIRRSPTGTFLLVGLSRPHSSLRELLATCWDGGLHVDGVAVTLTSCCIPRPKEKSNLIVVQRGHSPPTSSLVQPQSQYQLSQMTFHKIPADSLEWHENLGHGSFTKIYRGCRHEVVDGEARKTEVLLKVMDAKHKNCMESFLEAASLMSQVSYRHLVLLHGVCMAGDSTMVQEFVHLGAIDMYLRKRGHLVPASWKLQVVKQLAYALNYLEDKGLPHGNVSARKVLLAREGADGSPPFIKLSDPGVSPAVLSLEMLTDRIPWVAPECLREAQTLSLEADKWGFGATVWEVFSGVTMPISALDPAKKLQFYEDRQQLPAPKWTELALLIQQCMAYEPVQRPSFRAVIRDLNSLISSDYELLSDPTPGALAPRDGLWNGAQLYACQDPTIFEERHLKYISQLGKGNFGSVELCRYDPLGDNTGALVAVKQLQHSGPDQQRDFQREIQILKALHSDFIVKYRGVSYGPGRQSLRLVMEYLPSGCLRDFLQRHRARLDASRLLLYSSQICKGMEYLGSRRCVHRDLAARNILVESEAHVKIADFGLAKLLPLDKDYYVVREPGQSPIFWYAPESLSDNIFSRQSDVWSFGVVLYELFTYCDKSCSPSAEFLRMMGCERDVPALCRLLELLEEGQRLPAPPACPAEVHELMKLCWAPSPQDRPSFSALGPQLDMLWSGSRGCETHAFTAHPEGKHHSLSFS
Particulars: at 0.1 µM.

Test [17] addresses T2, Tyrosine-protein kinase JAK3 (Homo sapiens). Particulars: at 1 µM.
For test [18], the target named is Vascular endothelial growth factor receptor 2 (Homo sapiens) (UniProt P35968). Particulars: at 0.1 µM.
Test [19] shares this target. Particulars: at 1 µM.
The target of test [20] is Mast/stem cell growth factor receptor Kit (Homo sapiens) (UniProt P10721). Particulars: at 0.1 µM.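 Also: values are mean inhibition of KIT, from the GSK PKIS dataset.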
Sequence of Mast/stem cell growth factor receptor Kit (Homo sapiens) (P10721 whole entry): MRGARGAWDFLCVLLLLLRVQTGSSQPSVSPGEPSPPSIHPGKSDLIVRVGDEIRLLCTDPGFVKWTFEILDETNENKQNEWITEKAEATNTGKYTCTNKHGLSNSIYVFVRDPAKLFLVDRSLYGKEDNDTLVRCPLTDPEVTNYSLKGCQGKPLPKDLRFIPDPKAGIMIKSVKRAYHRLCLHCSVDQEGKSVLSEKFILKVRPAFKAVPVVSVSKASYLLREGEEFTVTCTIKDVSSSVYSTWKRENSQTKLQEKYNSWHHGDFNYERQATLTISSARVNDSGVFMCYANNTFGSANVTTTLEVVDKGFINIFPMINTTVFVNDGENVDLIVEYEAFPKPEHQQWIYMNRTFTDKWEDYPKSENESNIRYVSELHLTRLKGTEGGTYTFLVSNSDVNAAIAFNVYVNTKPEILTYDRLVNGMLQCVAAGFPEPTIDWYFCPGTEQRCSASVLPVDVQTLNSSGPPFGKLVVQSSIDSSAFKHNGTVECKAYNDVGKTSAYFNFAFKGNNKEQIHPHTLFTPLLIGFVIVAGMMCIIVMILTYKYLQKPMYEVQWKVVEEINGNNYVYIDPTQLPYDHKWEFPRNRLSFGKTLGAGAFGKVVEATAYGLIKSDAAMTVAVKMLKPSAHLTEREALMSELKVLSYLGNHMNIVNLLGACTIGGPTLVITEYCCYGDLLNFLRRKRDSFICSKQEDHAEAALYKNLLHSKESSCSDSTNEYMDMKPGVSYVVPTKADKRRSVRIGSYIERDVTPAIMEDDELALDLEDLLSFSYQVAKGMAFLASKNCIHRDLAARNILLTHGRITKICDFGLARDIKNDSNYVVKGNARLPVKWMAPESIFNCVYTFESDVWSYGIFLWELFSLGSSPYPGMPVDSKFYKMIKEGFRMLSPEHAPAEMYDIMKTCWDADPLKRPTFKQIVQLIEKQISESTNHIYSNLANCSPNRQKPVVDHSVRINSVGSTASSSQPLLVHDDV

Sequence of Tyrosine-protein kinase JAK1 (Homo sapiens) (P23458 whole entry): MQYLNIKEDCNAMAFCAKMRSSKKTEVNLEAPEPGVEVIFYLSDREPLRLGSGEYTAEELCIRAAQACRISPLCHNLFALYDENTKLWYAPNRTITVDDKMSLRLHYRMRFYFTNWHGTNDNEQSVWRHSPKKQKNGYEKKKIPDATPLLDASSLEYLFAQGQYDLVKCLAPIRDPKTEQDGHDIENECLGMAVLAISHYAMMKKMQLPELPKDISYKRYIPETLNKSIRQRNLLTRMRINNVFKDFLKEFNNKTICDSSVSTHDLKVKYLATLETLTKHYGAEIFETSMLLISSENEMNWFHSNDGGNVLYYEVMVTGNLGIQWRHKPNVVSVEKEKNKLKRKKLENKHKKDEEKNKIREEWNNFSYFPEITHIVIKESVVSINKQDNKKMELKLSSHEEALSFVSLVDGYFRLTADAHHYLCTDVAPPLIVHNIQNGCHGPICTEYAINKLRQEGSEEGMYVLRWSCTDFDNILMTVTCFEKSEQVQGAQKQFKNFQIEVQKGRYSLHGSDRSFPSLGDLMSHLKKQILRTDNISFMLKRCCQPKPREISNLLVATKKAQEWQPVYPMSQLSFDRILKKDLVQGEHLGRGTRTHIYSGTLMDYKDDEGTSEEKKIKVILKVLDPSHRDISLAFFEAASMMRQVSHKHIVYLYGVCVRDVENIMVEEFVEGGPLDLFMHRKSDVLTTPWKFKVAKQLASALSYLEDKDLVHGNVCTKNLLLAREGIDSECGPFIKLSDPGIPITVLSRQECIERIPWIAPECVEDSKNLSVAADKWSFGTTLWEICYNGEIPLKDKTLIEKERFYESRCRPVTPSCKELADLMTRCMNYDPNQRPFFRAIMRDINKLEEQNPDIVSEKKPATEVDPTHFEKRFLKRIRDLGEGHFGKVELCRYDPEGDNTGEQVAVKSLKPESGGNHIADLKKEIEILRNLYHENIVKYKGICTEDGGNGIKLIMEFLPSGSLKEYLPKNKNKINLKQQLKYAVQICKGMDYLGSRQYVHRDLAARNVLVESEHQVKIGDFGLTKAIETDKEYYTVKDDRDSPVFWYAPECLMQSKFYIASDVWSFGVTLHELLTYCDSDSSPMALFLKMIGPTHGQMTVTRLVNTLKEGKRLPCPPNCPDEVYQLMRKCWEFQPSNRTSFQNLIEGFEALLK
Sequence of Vascular endothelial growth factor receptor 2 (Homo sapiens) (P35968 whole entry): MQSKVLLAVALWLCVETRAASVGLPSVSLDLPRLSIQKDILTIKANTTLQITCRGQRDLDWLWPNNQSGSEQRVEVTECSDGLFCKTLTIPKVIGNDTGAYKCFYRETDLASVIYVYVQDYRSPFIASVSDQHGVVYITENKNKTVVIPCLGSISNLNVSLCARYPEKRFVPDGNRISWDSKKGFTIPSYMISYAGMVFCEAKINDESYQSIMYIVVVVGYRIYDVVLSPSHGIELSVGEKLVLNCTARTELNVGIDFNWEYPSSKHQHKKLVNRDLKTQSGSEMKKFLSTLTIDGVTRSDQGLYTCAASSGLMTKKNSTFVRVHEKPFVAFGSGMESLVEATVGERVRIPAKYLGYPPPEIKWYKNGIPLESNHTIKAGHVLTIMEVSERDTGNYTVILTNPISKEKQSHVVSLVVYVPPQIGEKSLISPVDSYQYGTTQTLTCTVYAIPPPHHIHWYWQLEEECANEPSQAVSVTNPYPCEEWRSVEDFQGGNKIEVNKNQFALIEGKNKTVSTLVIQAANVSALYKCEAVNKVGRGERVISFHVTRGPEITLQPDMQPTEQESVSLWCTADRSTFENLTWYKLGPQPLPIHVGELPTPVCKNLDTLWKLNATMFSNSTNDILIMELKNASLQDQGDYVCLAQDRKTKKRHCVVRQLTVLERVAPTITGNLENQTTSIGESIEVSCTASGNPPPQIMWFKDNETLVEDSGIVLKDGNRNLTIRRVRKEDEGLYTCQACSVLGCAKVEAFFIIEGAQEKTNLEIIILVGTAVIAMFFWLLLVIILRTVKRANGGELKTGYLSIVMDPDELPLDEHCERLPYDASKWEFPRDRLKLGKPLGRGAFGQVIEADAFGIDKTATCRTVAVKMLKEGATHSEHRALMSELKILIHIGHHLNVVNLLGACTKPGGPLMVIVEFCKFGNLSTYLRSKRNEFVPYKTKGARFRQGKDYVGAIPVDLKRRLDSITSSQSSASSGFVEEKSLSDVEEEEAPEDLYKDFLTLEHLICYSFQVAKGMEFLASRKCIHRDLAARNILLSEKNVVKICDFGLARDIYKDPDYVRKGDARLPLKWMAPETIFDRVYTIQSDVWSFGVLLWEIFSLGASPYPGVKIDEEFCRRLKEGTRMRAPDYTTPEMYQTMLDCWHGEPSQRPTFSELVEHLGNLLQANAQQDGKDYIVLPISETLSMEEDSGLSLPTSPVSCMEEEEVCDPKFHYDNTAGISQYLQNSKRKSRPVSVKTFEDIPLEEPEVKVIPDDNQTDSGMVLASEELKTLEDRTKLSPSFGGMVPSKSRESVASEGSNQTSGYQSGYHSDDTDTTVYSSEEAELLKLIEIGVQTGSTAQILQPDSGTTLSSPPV
Sequence of Insulin receptor (Homo sapiens) (P06213 28-758 limits assumed): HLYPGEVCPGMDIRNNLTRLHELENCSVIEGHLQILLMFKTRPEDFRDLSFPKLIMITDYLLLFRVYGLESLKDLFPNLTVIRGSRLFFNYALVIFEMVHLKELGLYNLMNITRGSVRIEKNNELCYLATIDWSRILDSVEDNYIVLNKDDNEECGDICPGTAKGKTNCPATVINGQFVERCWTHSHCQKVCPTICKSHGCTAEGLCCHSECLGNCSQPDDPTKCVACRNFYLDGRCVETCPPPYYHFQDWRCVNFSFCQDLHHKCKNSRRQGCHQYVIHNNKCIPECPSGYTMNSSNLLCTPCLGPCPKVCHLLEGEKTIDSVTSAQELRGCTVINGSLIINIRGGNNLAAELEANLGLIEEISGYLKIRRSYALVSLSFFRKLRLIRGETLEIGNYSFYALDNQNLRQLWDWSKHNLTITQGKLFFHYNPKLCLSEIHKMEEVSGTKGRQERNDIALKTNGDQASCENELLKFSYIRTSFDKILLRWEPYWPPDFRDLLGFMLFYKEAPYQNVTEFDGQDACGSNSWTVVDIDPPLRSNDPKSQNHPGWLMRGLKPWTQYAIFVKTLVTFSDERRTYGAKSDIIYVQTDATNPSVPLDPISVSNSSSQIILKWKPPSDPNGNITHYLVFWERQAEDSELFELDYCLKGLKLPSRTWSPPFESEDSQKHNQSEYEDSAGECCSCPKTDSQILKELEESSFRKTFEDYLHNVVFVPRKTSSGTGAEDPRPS
Sequence of Insulin receptor (Homo sapiens) (P06213 763-1382 limits assumed): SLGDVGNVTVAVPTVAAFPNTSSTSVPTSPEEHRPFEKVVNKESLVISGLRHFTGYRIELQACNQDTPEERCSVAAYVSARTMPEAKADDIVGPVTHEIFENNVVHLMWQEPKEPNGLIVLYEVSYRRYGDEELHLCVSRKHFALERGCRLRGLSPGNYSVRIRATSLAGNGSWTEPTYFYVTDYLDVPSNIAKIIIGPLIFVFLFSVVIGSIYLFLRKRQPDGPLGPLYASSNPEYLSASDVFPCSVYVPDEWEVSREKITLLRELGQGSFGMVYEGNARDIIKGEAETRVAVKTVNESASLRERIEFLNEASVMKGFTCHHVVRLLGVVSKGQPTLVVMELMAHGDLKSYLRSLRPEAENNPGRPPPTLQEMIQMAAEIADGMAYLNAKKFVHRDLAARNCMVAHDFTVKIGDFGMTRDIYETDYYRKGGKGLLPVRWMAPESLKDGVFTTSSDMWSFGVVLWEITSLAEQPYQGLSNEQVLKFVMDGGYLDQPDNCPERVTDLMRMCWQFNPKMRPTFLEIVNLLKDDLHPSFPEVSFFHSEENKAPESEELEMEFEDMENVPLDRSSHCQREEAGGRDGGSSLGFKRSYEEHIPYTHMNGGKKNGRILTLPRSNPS

With `Cc1ccc2c(-c3ccnc(Nc4ccc5c(c4)OCCO5)n3)c(-c3ccc(C(F)(F)F)cc3)nn2n1`, the inhibition – broadly, the relative decrease from the control value, in per cent – in [1] is 5.39%; in test [2] it was 1.01%; in [3] it was 2.01%; in test [4] it was -4.21%; in [5] it was 0.39%; in test [6], -0.36%. Moreover, the inhibition in test [7] is 1.45%; in test [8], 1.35%; in test [9] it was 0.34%; in [10], -1.23%; in test [11], 1.1%; in test [12], 1.09%. In addition, the inhibition in test [13] is 1.09%; in test [14], 0.16%; in test [15], -1.16%; in [16] it was -2.23%; in test [17], 1.23%; in [18], -0.67%. The values for the inhibition in [19] and in [20] were 2.81% and -0.52%, respectively.
As to `NS(=O)(=O)c1cccc(-c2cc3ccncc3cc2OCc2ccccc2)c1`, the inhibition in test [1] was 4.87%; in test [2], 7.87%; in test [3], 11.1%; in test [4] it was 9.68%; in test [5], 10.4%; in test [6], 2.6%. The inhibition stood at 4.4% in test [7]; 2.82% in test [8]; 1.54% in test [9]; 1.77% in [10]; 3.72% in [11]; 0.51% in test [12]. The inhibition in [13] is 2.7%; in test [14], 1.82%; in test [15] it was 0.92%; in test [16], -0.33%; in test [17], 0.81%; in test [18], 13.4%. Further, the inhibition in test [19] was 17.1%; in test [20], 6.67%.
For the compound `Cc1cc(Cl)cc2c1NC(=O)C2=NNc1ccc(S(N)(=O)=O)cc1`, the inhibition worked out at 3.01% in test [1]; 2.49% in [2]; 4.3% in test [3]; 2.32% in test [4]; 0.19% in [5]; 2.78% in test [6]. Further, the inhibition in test [7] was 4.18%; in [8], -0.92%; in test [9], 1.47%; in test [10], 1.14%; in test [11], 1.14%; in test [12], 2.03%. Further, the inhibition in test [13] was 12.7%; in test [14] it was -0.3%; in [15], 0.42%; in test [16] it was -0.31%; in [17] it was 0.84%; in test [18], 1.84%. In addition, the inhibition in test [19] worked out at 4.19%.
Regarding `c1ccc(Nc2ncc(-c3ccccc3)o2)cc1`, the inhibition in [1] was 15.1%; in [2], 6.83%; in test [3], 13.3%; in test [4] it was 7.16%; in [5] it was 5.2%; in test [6] it was 4.8%. Also, the inhibition is 6.98% in [7]; 2.31% in [8]; 2.61% in test [9]; 0.38% in [10]; 1.67% in test [11]; 8.4% in [12]. Besides, the inhibition was 8.08% in test [13]; 1.08% in [14]; 1.6% in test [15]; -1.29% in [16]; -1.89% in test [17]; 4.68% in test [18]. Further, the values for the inhibition in test [19] and in test [20] were 19.8% and 30.9%, respectively.
For the compound `CC(C)c1ccc(Nc2nccc(-c3cnn4ncccc34)n2)cc1`, the inhibition is 6.49% in [1]; 4% in test [2]; 8.83% in test [3]; 11.8% in test [4]; 53.1% in test [5]; 10.2% in test [6]. The inhibition in test [7] worked out at 48.2%; in test [8] it was 2.81%; in test [9], 8.71%; in [10] it was 0.75%; in [11], 1.41%; in test [12], 2.68%. Besides, the inhibition is 8.98% in test [13]; 2.04% in test [14]; 8.72% in [15]; 0.01% in test [16]; 6.19% in [17]; 5.7% in [18]. Besides, the figures for the inhibition in [19] and in test [20] were 14.6% and 68.6%, respectively.
`Cc1ccc2c(-c3ccnc(Nc4cccc(C(F)(F)F)c4)n3)c(-c3ccccc3)nn2n1`: the inhibition stood at 61% in [1]; 11.3% in test [2]; 45.1% in [3]; 2.54% in [4]; 4.76% in test [5]; 8.09% in [6]. Moreover, the inhibition stood at 24.8% in [7]; 2.33% in test [8]; 6.16% in test [9]; 1.33% in test [10]; 1.69% in test [11]; 6.27% in test [12]. In addition, the inhibition in test [13] is 4.74%; in test [14] it was 1.01%; in test [15] it was 2.03%; in test [16] it was -1.71%; in [17], -2.26%; in [18], 17.7%. In addition, the inhibition was 69.3% in [19] and 9.72% in test [20].
`CN(C)C(=O)O[C@@H]1CN[C@@H](C#Cc2cc3ncnc(Nc4ccc(OCc5cccc(F)c5)c(Cl)c4)c3s2)C1`: the inhibition was 3.53% in [1]; 1.53% in [2]; 4.13% in [3]; -0.74% in test [4]; 0% in [5]; 0.78% in [6]. Also, the inhibition in test [7] is 1.75%; in test [8], -1.28%; in [9] it was 0.29%; in [10] it was 0.62%; in test [11] it was 0.1%; in test [12] it was 1.28%. Moreover, the inhibition in test [13] is 0.05%; in test [14] it was 0.23%; in test [15], -0.45%; in [16], 0.14%; in [17], 2.09%; in [18] it was 0.75%. For the same compound, the inhibition in test [19] is 3.31%; in test [20] it was -1.17%.
